Here are results for 40 compounds from PubChem BioAssay (NCI).

Several values for one entry are separate records, joined by “and”; a condition that tells them apart may be missing. Identical values can stand only once. The panel holds about 83,000 compounds, 20% with a hit somewhere; the sample as a whole holds those more often.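 Values shown are percent growth following 48 h exposure of cells in 96-well plates to a single concentration of compound; below 10 was considered active.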 A number with no mark means an inactive call. Activity calls are given as the source filed them.

The subject of this assay is MDA-MB-468 breast. Put plainly: NCI-60 one-dose screen, 48 h (100 = growth as untreated, 0 = no growth, -100 = all killed). The settings on record: 10 µM unless noted.
With `CCN1CCN(c2cc(C)c3cc(NC(=O)c4ccc(OC)c(OC)c4)ccc3n2)CC1`, the growth was 1.89% (active).
Under `COc1ccc(N2CCN(C(=O)CSc3ccc(-c4nc5cc(C)c(C)cc5[nH]4)cn3)CC2)cc1` stands 49.5%.
Under `CC(=O)c1sc(-c2ccccc2)cc1N` stands 91.7%; under `O=C(NCC(c1ccsc1)N1CCCCCC1)c1ccc(C(F)(F)F)cc1` (stereo not given), 95.3%; under `Cc1ccc2nc(C)c(-c3nnc(SCc4ccc(C#N)cc4)o3)n2c1`, 87.5%.
The figure for `N#CC1C(=O)c2ccccc2C1c1ccccc1` (stereo not given) is 94.3% and 119%.
In the case of `CCCCCCCCCCCCCCCCCC[S+](C)CC` (stereo not given), the growth was -42.5% (active).
The figure for `CCN1C[C@@H](C)n2c(c(O)c3c(=O)n(Cc4ccc(F)c(Cl)c4)nc(C(=O)NC)c32)C1=O` is 45%; for `O=C(Nc1ccccc1)OCC(CN1CCCCC1)OC(=O)Nc1ccccc1` (stereo not given) it is 59% and 94.1%.
Under `O=C(NO)c1ccc(Cn2c(=O)n(-c3ccccc3F)c(=O)c3ccccc32)cc1` stands -10.8% (active); under `S=C(N/N=C/c1ccccn1)Nc1ccccn1`, -1.71% (active).
Under `O=[N+]([O-])c1ccc(S(=O)(=O)NN=C2CCCCC2)cc1` stands 115%; under `Nc1cccc(-c2nc3sccn3c2-c2ccnc(NCCCNS(=O)(=O)c3ccc(C(F)(F)F)cc3)n2)c1`, 0.59% (active); under `S=c1nc[nH]c2nc[nH]c12`, 6.65% [50 µM] (active).
For the compound `O=C(Nc1ccncc1)C(=O)c1cn(S(=O)(=O)c2cccc3ccccc23)c2ccccc12`, the growth was 19.5%.
The figure for `O=C(Nc1ccc(Oc2ccc(F)cc2)c(Cl)c1)c1cccnc1` is 57.2%.
The figure for `N#Cc1c(N)nc(NCCO)nc1-c1ccc(F)cc1` is 102%; for `CS(=O)(CCCCN=C=S)=NC(=O)c1c(F)c(F)c(F)c(F)c1F` (stereo not given) it is 72.6%.
The figure for `O=C(/C=C/c1ccc([N+](=O)[O-])cc1)c1ccccc1` is 110%; for `CCC(CO)Nc1nc2ccc(Cl)cc2c2ccccc12` (stereo not given) it is 33%; for `O=C(C[n+]1cccc(Br)c1)c1ccc2c(c1)CCCC2` it is 94%.
Take `CS(=O)(=O)c1ccc(NC(=O)c2ccccc2)nc1`: the growth is 105%.
The figure for `C=Cc1cc[n+](CCCCCCCCCCCC)cc1` is 102%; for `CCNCC(C)(C)O` it is 115%.
For the compound `O=c1ccc(-c2nc(N3CCOCC3)c3ccccc3n2)c[nH]1`, the growth is 95.8%.
Under `COc1cccc(-c2ccc3c(c2)NC(=O)/C3=C\c2ccc[nH]2)c1` stands 3.08% (active); under `CCn1c(C)nc([N+](=O)[O-])c1Sc1nc(N)nc2nc[nH]c12`, -11.2% (active); under `C=CC[Se]C(=O)Cc1c(C)n(C(=O)c2ccc(Cl)cc2)c2ccc(OC)cc12`, -37.5% (active).
On to `CCOC(=O)C1=CSC2=NC3=C(CCC/C3=C\c3ccc(Cl)cc3)C(c3ccc(Cl)cc3)N12` (stereo not given), for which the growth is 84.9%.
Under `CC(=C(c1ccc(OCCN2CCCC2)cc1)c1ccc(OCCN2CCCC2)cc1)c1ccc(Cl)cc1` stands -85.3% (active); under `Cc1ccc2c(C(C[N+](=O)[O-])c3ccccc3F)c(-c3ccccc3)[nH]c2c1` (stereo not given), 10.5%.
Under `Cc1ccc(CNc2c3ccccc3nc3ccccc23)cc1` stands 7.18% (active); under `O=C(OC(OC(=O)c1cc(Cl)cc(Cl)c1)c1cccc2ccccc12)c1ccccc1` (stereo not given), 111%; under `OCCOCC(F)(F)F`, 106%.
Under `CCN1C(=S)N(c2ccccc2)C2C1NN=c1s/c(=C3\C(=O)N(C(C)C)c4ccccc43)c(=O)n12` (stereo not given) stands 94.5%; under `NC(N)=NS(=O)(=O)c1ccc(NC2=C(I)C(=O)c3ncccc3C2=O)cc1`, 94.1%.
`NS(=O)(=O)c1ccc(N=Nc2c(O)n(Cc3ccccc3)c3ccc(Cl)cc23)cc1`: the growth is 83.3%.
The figure for `Cc1c2cccnc2c(C)c2c1c1cc(CO)ccc1n2C` is -48.7% (active); for `Oc1ccc(CNNc2ccnc3c(O)cccc23)c2cccnc12` it is 64.3%.
The figure for `CCCC(C)c1cc(Cc2cc(Cl)cc(Cl)c2O)c(O)c(Cc2cc(Cl)cc(Cl)c2O)c1` (stereo not given) is -1.2% (active).
